Measurements taken from PubChem BioAssay.
Calls of active or inactive are those of the source.

What was measured:
[1] = tested on: Wnt5a (protein binding on small-molecule microarray); assay: Wnt5a binders on small-molecule microarray, primary screen, biophysical, 635/667 nm fluorescence (AID 1142); details: 635 nm fluorescence, higher = more signal;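 note: fluorescence read at 667 nm with signal to noise per printed feature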
[2] = cell viability in Huh7 cells, primary screen, cytotoxicity control for HCV replication inhibitor project, CellTiter-Glo luminescence, basal, 48 h (AID 1143); details: Huh7 HCV replicon, higher = more signal, called active from +8 up or from −8 down;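 note: Huh7 hepatoma cells carrying a hepatitis C replication reporter with no stimulus; test concentration not given here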
[3] = CREB reporter modulators without forskolin, primary screen, cell-based, PC12, CRE-LacZ reporter, unstimulated (AID 1145); details: no forskolin, luminescence, 4.5 h, higher = more signal, called active from +8 up or from −8 down
[4] = CREB reporter modulators under forskolin, primary screen, cell-based, PC12, CRE-LacZ reporter, forskolin-stimulated (AID 1146); details: luminescence, 4.5 h, higher = more signal, called active from +8 up or from −8 down;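 note: PC12 cells with 6xCRE LacZ reporter stimulated by forskolin 10 µM; beta-galactosidase reporter signal reflecting CREB driven transcription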
[5] = target: Streptavidin (Streptomyces avidinii) (UniProt P22629); assay: streptavidin binders on small-molecule microarray, primary screen, artefact control for SMM compound annotation, biophysical, 635/667 nm fluorescence (AID 1147); details: streptavidin binding, higher = more signal;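 note: signal reflects streptavidin binding to arrayed compounds as a control protein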
[6] = small-molecule binders of probe aInhba, primary screen, biochemical, small-molecule microarray, 635/667 nm fluorescence (AID 1148); details: higher = more signal;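 note: score merges 667nm spot fluorescence with signal-to-noise for antibody binding to printed compounds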
Torsin-1A (Homo sapiens) [7] = target: Torsin-1A (Homo sapiens) (UniProt O14656); assay: torsin A binders from cell lysate, primary screen, small-molecule microarray, wild-type, 635/667 nm (AID 1149); details: COS7 hTOR1A-WT lysate, 635 nm fluorescence, higher = more signal
Torsin-1A (Homo sapiens) [8] = target: Torsin-1A (Homo sapiens) (UniProt O14656); assay: small-molecule binders of mutant TOR1A in lysate, primary screen, cell lysate, small-molecule microarray, COS7 lysate, 635/667 nm fluorescence (AID 1150); details: COS7 hTOR1A mutant lysate, 635 nm fluorescence, higher = more signal;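 note: score pools 667 nm emission and signal to noise measuring lysate protein binding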
[9] = tested on: Sonic hedgehog protein (Shh); assay: small-molecule binders of Shh protein, primary screen, biochemical, small-molecule microarray, 635/667 nm fluorescence (AID 1151); details: small-molecule microarray binding, 635 nm fluorescence; higher = more signal;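 note: Shh protein binding to compounds spotted on small-molecule microarray slides; score combines spot fluorescence intensity with signal-to-noise across triplicate slides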
[10] = E. coli DRC41 culture turbidity changes, primary screen, E. coli filamentation inducer project, strain DRC41, OD650, 48 h (AID 1152);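 note: E. coli MC1000 strain DRC41 lacking acrAB efflux pump and sulA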; details: E. coli DRC41 (acrAB sulA), higher = more signal, called active from +8 up or from −8 down
[11] = small-molecule binders of probe aLefty1, primary screen, biochemical, small-molecule microarray, 635/667 nm fluorescence (AID 1153); details: higher = more signal;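 note: score merges spot fluorescence with signal-to-noise ratio from the scanned slide images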
[12] = PSAC antagonists in infected red cells, primary screen, cell-based, P. falciparum Indochina, OD700, 1 h (AID 1154); details: P. falciparum Indochina infected RBC osmotic lysis, higher = more signal, called active from +8 up or from −8 down
[13] = PSAC antagonists in infected red cells, primary screen, cell-based, P. falciparum Indochina, OD700, 2 h (AID 1155);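 note: lysis reports solute entry through the parasite surface anion channel PSAC; channel blockers reduce lysis of infected cells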; details: P. falciparum Indochina infected erythrocytes, osmotic lysis OD700; higher = more signal, called active from +8 up or from −8 down
[14] = osmotic lysis modulators in infected erythrocytes, primary screen, PSAC antagonist project, cell-based, P. falciparum Indochina, OD700, 3 h (AID 1156); details: higher = more signal, called active from +8 up or from −8 down
[15] = PSAC antagonists in infected red cells, primary screen, cell-based, P. falciparum Indochina, OD700, 18 h (AID 1157); details: P. falciparum Indochina infected erythrocytes, osmotic lysis OD700, 18 h; higher = more signal, called active from +8 up or from −8 down
[16] = modulators of S6 phosphorylation in cells, primary screen, cell-based, A549, cytoblot, luminescence, serum-stimulated (AID 1158); details: A549 phospho-S6 cytoblot, 5 h, higher = more signal;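 note: serum-stimulated A549 lung adenocarcinoma cells; signal is phosphorylated S6 detected by cytoblot immunostaining with HRP secondary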
[17] = target: NADPH oxidase 2 (Homo sapiens) (UniProt P04839); assay: NOX2-dependent H2O2 signal modulators, primary screen, NOX inhibitor project, cell-based, HEK293-NOX2, PMA-stimulated, Amplex Red fluorescence (AID 1159); details: 45 min, higher = more signal, called active from +8 up or from −8 down; note: test concentration not given here
[18] = target: NADPH oxidase 4 (Homo sapiens) (UniProt Q9NPH5); assay: NOX4-dependent H2O2 signal modulators, primary screen, NOX inhibitor project, cell-based, HEK293-NOX4, tetracycline-induced, Amplex Red fluorescence (AID 1160); details: 45 min, higher = more signal, called active from +8 up or from −8 down
[19] = target: NADPH oxidase 5 (Homo sapiens) (UniProt Q96PH1); assay: NOX5-dependent H2O2 signal modulators, primary screen, NOX inhibitor project, cell-based, HEK293-NOX5, Amplex Red fluorescence (AID 1161); details: HEK293-NOX5, ionomycin, 45 min, higher = more signal
[20] = A549 cell viability effects, profiling panel, calcein-AM fluorescence, 48 h, basal (AID 1162); details: higher = more signal; note: test concentration not given here

Sequence of Torsin-1A (Homo sapiens) (O14656 whole entry, looked up): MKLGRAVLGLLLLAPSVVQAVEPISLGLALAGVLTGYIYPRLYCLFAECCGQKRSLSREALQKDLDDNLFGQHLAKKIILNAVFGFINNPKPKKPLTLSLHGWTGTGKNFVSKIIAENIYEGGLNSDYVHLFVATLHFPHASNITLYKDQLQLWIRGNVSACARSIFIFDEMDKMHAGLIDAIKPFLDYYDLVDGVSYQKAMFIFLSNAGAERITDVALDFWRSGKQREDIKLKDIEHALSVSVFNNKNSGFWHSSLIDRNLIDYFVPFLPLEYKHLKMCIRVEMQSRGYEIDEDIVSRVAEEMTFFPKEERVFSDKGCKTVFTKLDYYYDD
Sequence of NADPH oxidase 4 (Homo sapiens) (Q9NPH5 whole entry, looked up): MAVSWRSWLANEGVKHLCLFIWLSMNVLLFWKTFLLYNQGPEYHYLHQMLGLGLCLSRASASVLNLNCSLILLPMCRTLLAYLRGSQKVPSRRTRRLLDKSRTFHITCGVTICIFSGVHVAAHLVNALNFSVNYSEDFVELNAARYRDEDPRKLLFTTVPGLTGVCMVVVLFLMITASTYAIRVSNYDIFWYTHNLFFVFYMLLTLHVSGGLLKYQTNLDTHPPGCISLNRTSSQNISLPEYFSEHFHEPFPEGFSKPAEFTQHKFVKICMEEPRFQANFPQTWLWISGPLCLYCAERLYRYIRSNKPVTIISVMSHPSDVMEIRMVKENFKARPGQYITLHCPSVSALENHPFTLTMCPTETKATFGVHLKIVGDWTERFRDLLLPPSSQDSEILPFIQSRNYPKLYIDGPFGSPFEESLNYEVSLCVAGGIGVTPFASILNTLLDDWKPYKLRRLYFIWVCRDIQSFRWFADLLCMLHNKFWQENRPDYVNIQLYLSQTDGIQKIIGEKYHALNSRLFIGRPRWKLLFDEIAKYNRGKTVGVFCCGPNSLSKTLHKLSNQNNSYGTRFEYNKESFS
Sequence of NADPH oxidase 5 (Homo sapiens) (Q96PH1 whole entry, looked up): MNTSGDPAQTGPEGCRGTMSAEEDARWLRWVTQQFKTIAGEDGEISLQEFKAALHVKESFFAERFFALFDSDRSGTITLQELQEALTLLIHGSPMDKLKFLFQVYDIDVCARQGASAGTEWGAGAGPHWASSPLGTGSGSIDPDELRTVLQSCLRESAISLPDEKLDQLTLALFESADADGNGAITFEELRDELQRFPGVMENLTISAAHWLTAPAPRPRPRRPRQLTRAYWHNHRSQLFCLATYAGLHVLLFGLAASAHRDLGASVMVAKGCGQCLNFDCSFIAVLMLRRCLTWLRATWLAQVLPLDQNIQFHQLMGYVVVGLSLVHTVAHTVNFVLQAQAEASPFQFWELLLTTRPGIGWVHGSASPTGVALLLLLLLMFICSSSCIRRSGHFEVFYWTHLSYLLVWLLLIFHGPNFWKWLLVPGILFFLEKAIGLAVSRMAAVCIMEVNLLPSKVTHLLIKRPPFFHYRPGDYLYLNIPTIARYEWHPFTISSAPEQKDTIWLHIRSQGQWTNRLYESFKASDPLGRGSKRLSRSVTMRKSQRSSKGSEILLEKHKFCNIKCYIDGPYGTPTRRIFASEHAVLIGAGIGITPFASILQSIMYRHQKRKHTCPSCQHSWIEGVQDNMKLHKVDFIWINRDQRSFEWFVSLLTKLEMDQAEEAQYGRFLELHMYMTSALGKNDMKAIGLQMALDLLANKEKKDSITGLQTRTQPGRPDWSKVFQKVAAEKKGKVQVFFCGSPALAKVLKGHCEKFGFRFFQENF
Sequence of Streptavidin (Streptomyces avidinii) (P22629 whole entry, looked up): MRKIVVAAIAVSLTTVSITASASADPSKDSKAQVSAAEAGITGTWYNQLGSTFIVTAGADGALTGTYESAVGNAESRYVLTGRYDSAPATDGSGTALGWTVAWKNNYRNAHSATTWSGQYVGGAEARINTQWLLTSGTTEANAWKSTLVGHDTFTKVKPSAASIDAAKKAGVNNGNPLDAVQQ
Sequence of NADPH oxidase 2 (Homo sapiens) (P04839 whole entry, looked up): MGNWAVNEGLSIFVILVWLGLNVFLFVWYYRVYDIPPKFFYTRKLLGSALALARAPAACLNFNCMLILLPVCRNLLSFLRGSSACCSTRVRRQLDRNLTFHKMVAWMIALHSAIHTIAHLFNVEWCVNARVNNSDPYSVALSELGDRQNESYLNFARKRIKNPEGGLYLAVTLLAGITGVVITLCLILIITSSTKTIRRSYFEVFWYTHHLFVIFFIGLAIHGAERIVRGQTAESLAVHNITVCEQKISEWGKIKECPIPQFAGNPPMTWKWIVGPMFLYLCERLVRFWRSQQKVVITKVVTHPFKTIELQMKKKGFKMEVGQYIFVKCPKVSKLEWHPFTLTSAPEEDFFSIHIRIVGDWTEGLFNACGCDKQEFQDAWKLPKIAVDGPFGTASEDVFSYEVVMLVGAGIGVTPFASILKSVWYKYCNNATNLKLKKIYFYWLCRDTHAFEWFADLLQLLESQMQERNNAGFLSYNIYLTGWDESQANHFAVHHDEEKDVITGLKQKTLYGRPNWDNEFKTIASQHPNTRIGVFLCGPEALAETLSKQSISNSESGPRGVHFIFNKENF

SMILES	composite z-score [1]	z-score [2]	z-score [3]	z-score [4]	composite z-score [5]	composite z-score [6]	composite z-score (Torsin-1A (Homo sapiens) [7])	composite z-score (Torsin-1A (Homo sapiens) [8])	composite z-score [9]	z-score [10]	composite z-score [11]	z-score [12]	z-score [13]	z-score [14]	z-score [15]	z-score [16]	z-score [17]	z-score [18]	z-score [19]	z-score [20]
C=C(C1=CCN(S(=O)(=O)c2ccc(C)cc2)C1)[C@@H](OC(C)=O)[C@@H]1CCCN1S(=O)(=O)c1ccccc1[N+](=O)[O-]	0.0375	-4.37 (inactive)	2.02 (inactive)	-1.11 (inactive)	-1.05	-0.128	-0.499	-0.406	0.706	2.47 (inactive)	-0.109	26.3 (active)	17 (active)	0.77 (inactive)	0.623 (inactive)	0.993	0.0272 (inactive)	-1.36 (inactive)	0.69	-0.498
C=CCC(OC(C)=O)[C@@H]1[C@@H](N(Cc2cc3ccccc3o2)C(=O)c2ccc(-c3ccccc3)cc2)c2cc(OCCCO)ccc2N1C(=O)c1ccc(-c2ccccc2)cc1 (stereo not given in full)	0.0258	0.267 (inactive)	0.6 (inactive)	-0.625 (inactive)	-0.0123	0.0497	-0.347	0.244	0.224	2.06 (inactive)	0.0038	-0.0828 (inactive)	0.179 (inactive)	-0.0582 (inactive)	-0.0337 (inactive)	0.436	0.989 (inactive)	-1.13 (inactive)	0.786	0.0525
CC(C)C(CO)N1C(=O)[C@@H]2[C@H]3C(=O)OCC=C[C@H]3OC23C=CCN(Cc2ccccc2)C(=O)[C@@H]13 (stereo not given in full)	-0.353	-0.524 (inactive)	0.325 (inactive)	0.559 (inactive)	-1.32	-0.195	-0.411	-1.02	0.565	1.64 (inactive)	-0.268	0.379 (inactive)	-0.0407 (inactive)	1.32 (inactive)	-0.16 (inactive)	-0.257	1.5 (inactive)	0.118 (inactive)	1.61	-0.769
CN(C)CCCC[C@@H]1NC(=O)[C@@H]2C[C@H](C(=O)NCCCCCNC(=O)CS)[C@H](c3cccc(OCCO)c3)N2C1=O	0.21	-5.23 (inactive)	-0.39 (inactive)	-1.49 (inactive)	0.07	0.0869	0.672	0.408	2.01	1.97 (inactive)	0.2	2.86 (inactive)	0.159 (inactive)	-2.96 (inactive)	-0.778 (inactive)	2.45	-0.143 (inactive)	0.366 (inactive)	2.19	-0.459
O=C1O[C@H](c2ccccc2)[C@H](c2ccccc2)N2[C@H]1[C@@H](C(=O)NC[C@H](O)c1ccccc1)[C@]1(C(=O)Nc3ccc(C#CC4(O)CCCCCC4)cc31)[C@H]2c1ccc(O)cc1	0.195	-2.13 (inactive)	-0.0607 (inactive)	-0.58 (inactive)	0.26	0.0377	0.704	1.02	1.27	1.46 (inactive)	0.0495	0.519 (inactive)	0.447 (inactive)	0.001 (inactive)	-0.181 (inactive)	0.381	1.68 (inactive)	0.753 (inactive)	1.58	0.97
C=C(C(=O)CC[C@@H](OC(C)=O)c1ccccc1OCCO)C(C)C	0.235	-4.89 (inactive)	3.88 (inactive)	-1.21 (inactive)	-0.965	-0.0791	0.964	-0.353	1.09	1.19 (inactive)	-0.29	0.425 (inactive)	0.279 (inactive)	-1.49 (inactive)	0.479 (inactive)	-0.258	1.24 (inactive)	-0.759 (inactive)	-2.43	-0.646
CCCCCCC#C[Si](O[C@H](c1ccccc1)c1cn(Cc2ccccc2)nn1)(C(C)C)C(C)C	-0.0163	-1.53 (inactive)	-1.23 (inactive)	-1.35 (inactive)	0.239	-0.128	0.122	0.345	0.609	3.05 (inactive)	-0.101	1.66 (inactive)	-0.226 (inactive)	-0.0275 (inactive)	-0.327 (inactive)	0.35	-0.941 (inactive)	0.369 (inactive)	-1.87	1.68
C#CCN1C(C(=O)OCC)OC[C@H]1c1ccccc1 (stereo not given in full)	0.0718	-2.25 (inactive)	1.12 (inactive)	-0.678 (inactive)	-0.0517	0.195	3.34	3.27	0.789	2.39 (inactive)	-0.0061	0.0429 (inactive)	-1.18 (inactive)	0.696 (inactive)	-2.37 (inactive)	1.01	0.413 (inactive)	0.918 (inactive)	-0.727	0.208
